Compound activity deposited in PubChem BioAssay by ICCB-Longwood Screening Facility, Harvard Medical School.
MenB inh: blocks the Mycobacterium tuberculosis MenB enzyme; P9WNP5; MenB enzyme assay, absorbance read-out; inhibition, % (no concentration beside the values); actives 0.43% (n = 100,000); AID 540299; in the data active = inhibition above about 21%, passing the limit was not always enough
MbtI inh: blocks the Mycobacterium tuberculosis siderophore enzyme MbtI. P9WFX0. purified MbtI enzyme, fluorescence intensity read-out. inhibition, % (test concentration not listed). actives 0.89% (n = 100,000). AID 493033; in the data active = inhibition mostly above about 56%, no sharp cut-off; inactive = mostly below about 77%
Target sequence (P9WFX0 whole entry, looked up): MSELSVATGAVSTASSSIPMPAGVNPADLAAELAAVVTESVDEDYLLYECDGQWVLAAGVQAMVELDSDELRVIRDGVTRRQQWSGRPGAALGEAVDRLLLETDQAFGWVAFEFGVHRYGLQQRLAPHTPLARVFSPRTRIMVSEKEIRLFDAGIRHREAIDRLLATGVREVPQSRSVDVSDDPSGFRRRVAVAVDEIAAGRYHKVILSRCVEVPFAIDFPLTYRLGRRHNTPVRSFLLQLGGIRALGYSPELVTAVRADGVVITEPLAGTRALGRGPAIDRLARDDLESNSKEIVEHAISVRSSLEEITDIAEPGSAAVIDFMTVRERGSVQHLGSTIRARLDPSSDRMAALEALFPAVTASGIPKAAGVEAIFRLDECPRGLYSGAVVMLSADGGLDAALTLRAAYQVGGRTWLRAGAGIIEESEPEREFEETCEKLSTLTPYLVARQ
AID504770: growth inhibitors of E. coli YBA685 in a screen for V. cholerae RctB (chromosome II replication) inhibitors | E. coli YBA685 rctB-dependent plasmid, OD600 growth, 3 h; hits give low values | actives 0.27% (n = 130,000) | z-score (test concentration not listed); in the data active = z-score below about -2, passing the limit was not always enough
Polio RdRp inh: inhibitors of poliovirus RNA polymerase binding and polymerization. % elongation, % (compound at 16.7 µg/mL). actives 0.66% (n = 150,000). poliovirus polymerase elongation, fluorescence polarization; hits give low values. P03300; in the data active = % elongation below about 90%
Of the large screens only hits and unclear results are named; the others gave an inactive call; ! = repeats disagree. This is a sample that favours compounds with a hit; in the whole collection about 1.4% have one here.

CC1COc2c(N3CCN(C)CC3)c(F)cc3c(=O)c(C(=O)OCc4ccccn4)cn1c23 (stereo not given)	AID504770 -4.6
O=C(OCC(=O)C12CC3CC(CC(C3)C1)C2)c1ccc(-n2cnnn2)cc1	none
O=C(CCc1ccc(S(=O)(=O)N2CCOCC2)cc1)OCC(=O)c1ccc2c(c1)OCCO2	none
CCOc1cc(C(=O)O)c(N)cc1OC	Polio RdRp inh 87
S=C=NCCn1ccc2ccccc21	MbtI inh 92.6, AID504770 -3.75
Cc1cccc(C(CC(=O)N2CCCC2)n2cccc2)c1 (stereo not given)	none
Clc1ccc(Cl)c(-c2nn3c(Cn4nnc5ccccc54)nnc3s2)c1	MbtI inh 93.0
COCCCNC(=O)CCC(=O)NNc1nc2ccccc2c2nc(C)nn12	Polio RdRp inh 24.0 (no result: MenB inh, MbtI inh, AID504770)
COCCN1Cc2cccc(C(=O)Nc3ccc(OC)c(Cl)c3)c2C1=O	none (no result: MenB inh, MbtI inh, Polio RdRp inh)
O=C(CN1C(=O)CSC1=O)Nc1nccs1	none
Cc1ccc(C)n1-c1cccc(C(=O)O)c1	Polio RdRp inh 34.0 (no result: MbtI inh)
Cc1nc2c(c(C)nn2C(C)(C)C)c(C)c1CCC(=O)N(C)Cc1ccccc1	none
N#CCCn1c(=S)[nH]c2ccccc21	Polio RdRp inh 82
CC(=O)NCCC(=O)N1CCCSC1=Nc1c(C)cccc1C	Polio RdRp inh 88
O=c1c2c(nc3n1CCC3)sc1c(O)c(Br)ccc12	MenB inh 38
O=C1CC(c2ccccc2)CC(=O)C1=CN1CCOCC1 (stereo not given)	none
COc1ccccc1OCCNc1ncnc2sccc12	none
CC(C)CN1C(=O)c2ccc(C(=O)O)cc2C1=O	none
Brc1ccc(C2=Nn3c(Cn4nnc5ccccc54)nnc3SC2)cc1	MbtI inh 68.1, Polio RdRp inh 69.0
C=C1c2cccc(O)c2C(O)=C2C(=O)C3(O)C(O)=C(C(N)=O)C(=O)C(N(C)C)C3C(O)C12 (stereo not given)	AID504770 -6.9
CC1=C(O)C(=O)C(/C=N/NC(N)=O)C1 (stereo not given)	none
CSc1nc(Sc2ccccc2)c(C#N)c(Sc2ccccc2)n1	none
S=c1n(CN2CCCCC2)c2ccccc2n1CN1CCCCC1	none
N#CC1=C(N)Oc2c(c(=O)oc3ccccc23)C1	none
CCOC(=O)c1cc(C(C)(C)C)[nH]c(=S)c1C#N	none
Cc1cc(C)cc(OCc2cc(=O)n3c4c(sc3n2)CCCC4)c1	Polio RdRp inh 78.0 (no result: MenB inh, MbtI inh, AID504770)
CC(=O)[O][Hg][c]1ccccc1	AID504770 -5.2
CC1=C(c2ccc(Cl)cc2)S(=O)(=O)N=C1N1CCC(C(=O)NCc2ccccc2F)CC1	none (no result: MenB inh, MbtI inh, AID504770)
COc1ccc(C(=O)Oc2c(C)cc(C(O)(C(F)(F)F)C(F)(F)F)cc2C)cc1	none (no result: MbtI inh)
Cc1cc(C)c(C(=O)O)c(Cl)n1	Polio RdRp inh 80
Cc1cc(C)c2c(-n3cccc3)n[nH]c2n1	none (no result: MenB inh, MbtI inh, Polio RdRp inh)
O=C(O)c1cccc(S(=O)(=O)N2CCCCC2)c1	none
O=c1[nH]nc(SCc2cccc3ccccc23)c(=O)[nH]1	MbtI inh 51
CC(C)Nc1nc(NC(N)=O)nc(NC(C)C)n1	MenB inh 62.0
COC(=O)c1ccc(O)c(C(=O)OC)c1	Polio RdRp inh 0.0
CCC(=O)NC(C)c1nc2ccccc2n1Cc1ccccc1C (stereo not given)	none (no result: MenB inh, MbtI inh, Polio RdRp inh)
CCCCCCSc1n[nH]c(=O)[nH]c1=O	Polio RdRp inh 86
O=C(COC(=O)c1cc(-c2ccccc2)nn1-c1ccccc1)Nc1cccc(F)c1	none (no result: MenB inh)
Cc1nnc(NCc2ccco2)s1	none
CN1C=C(c2ccccc2)N(c2ccccc2)C1	Polio RdRp inh 67 (no result: MbtI inh)
O=C1NC(C(=O)O)=CC(c2ccccc2)N1 (stereo not given)	none
CC(C)N1CSC(=S)N(C(C)C)C1	AID504770 -4, Polio RdRp inh 64.0
CN(C)S(=O)(=O)c1cccc(-c2nnc3n2N=C(c2cccs2)CS3)c1	MbtI inh 97.3, Polio RdRp inh 76.0
Cc1cc(C(=O)N/N=C2\C(=O)c3cccc4cccc2c34)c(C)o1	none
CCOc1ccccc1NC(=O)CS	MbtI inh 82.9
O=C(CC(NCCc1cc2ccccc2[nH]1)C(=O)O)c1ccc(Br)cc1 (stereo not given)	none (no result: MbtI inh)
COc1ccc(Cn2c(=O)c3ccccc3n3c(-c4ccccc4O)nnc23)cc1	none
Cc1ccn2c(NC(=O)C3CC3)c(-c3ccccc3)nc2c1	none (no result: MenB inh, MbtI inh, Polio RdRp inh)
O=c1c2c(nc3cc(-c4ccco4)[nH]n13)CCCC2	MenB inh 33.5
Clc1ccc(NCCC2=CCCCC2)nn1	MenB inh 34
Cc1cnc(C(=O)Nc2ccc(Cl)cc2C(=O)c2ccccc2)cn1	none (no result: MenB inh)
C=CCN1C(=O)/C(=C\c2ccc(O)c(OC)c2)C(=O)NC1=S	none
COc1ccccc1-n1nnc(C(=O)N2CCCC2)c1N	MenB inh 31
Clc1cc2c(cc1Cl)Nc1cc(Cl)c(Cl)cc1N2	MbtI inh 95.3
Cc1ccc(-n2nc(C(=O)NC(C)CCc3ccccc3)c3c4ccccc4n(C)c3c2=O)cc1 (stereo not given)	AID504770 -2.8
CCN(CC)CCOC(=O)c1ccc(NC(=O)c2cc3cccc(OC)c3oc2=O)cc1	Polio RdRp inh 90 (no result: MenB inh, MbtI inh, AID504770)
O=C(CSc1nnc(-c2ccc(Cl)cc2Cl)n1Cc1ccco1)c1ccc[nH]1	MenB inh 44
Cc1cc(C)c(NC(=O)c2oc3c(c2C)-c2[nH]ncc2CC3)c(C)c1	none (no result: MenB inh, MbtI inh, AID504770)
COc1cc2c(cc1NC(=O)CSCc1nc(N)nc(Nc3ccccc3C)n1)oc1ccccc12	none
CCN1/C(=C/c2scc[n+]2C)C=C(C)c2cc(OC)c3ccccc3c21	Polio RdRp inh 56.0
CCN(CC)CCOC(=O)c1ccc(NC(=O)c2cc3cc(OC)ccc3oc2=O)cc1	none (no result: MenB inh, MbtI inh, AID504770)
O=C1c2ccccc2C(=O)N1CCSC1=NN2CCS(=O)(=O)N=C2S1	Polio RdRp inh 84
c1ccc(OCc2nnc3n2N=C(c2ccccc2)CS3)cc1	MbtI inh 84.1
O=C1CC(Sc2ccc3ccccc3c2)C2COC1O2 (stereo not given)	Polio RdRp inh 84 (no result: MbtI inh)
Cc1cc(=O)[nH]c2[nH]n(-c3ccccc3)c(=O)c12	none (no result: MbtI inh)
CCc1cccc(OCCCN2CCN(C)CC2)c1	none
Cn1sc(=O)c2ccc(S(=O)(=O)NCCc3ccncc3)cc21	AID504770 -2.55 (no result: MenB inh, MbtI inh, Polio RdRp inh)
NS(=O)(=O)c1ccc(-c2ccc(/C=C3\COc4ccccc4C3=O)o2)cc1	none
Cc1ccc(C(=O)CSC#N)o1	AID504770 -3.1 (no result: MbtI inh)
Nc1cc(N)c2cc(-c3ccccc3)oc2c1	Polio RdRp inh 87
COc1ccc(N2Cc3cccc(C(=O)NCCCN4CCN(c5cccc(Cl)c5)CC4)c3C2=O)cc1	none
O=c1c(Cl)c(O)cnn1C1CCCCC1	none
O=c1[nH]c(Nc2nc(-c3ccccc3)c3cc(Cl)ccc3n2)nc2c1CCC2	none (no result: MenB inh, MbtI inh, Polio RdRp inh)
COc1c(N2CCNC(C)C2)c(F)cc2c(=O)c(C(=O)O)cn(C3CC3)c12 (stereo not given)	AID504770 -3.55
COc1ccc(-c2nnc(SCC(=O)NCCC3=CCCCC3)o2)cc1	none
COc1ccccc1-c1csc(Nc2cccnc2)n1	none (no result: MenB inh, MbtI inh, Polio RdRp inh)
CC(=O)N1CCc2c(sc3c2c(=O)n(-c2ccccc2)c(=O)n3CC(=O)Nc2cc(C)[nH]n2)C1	none
O=C(c1ccccc1)N1CCC(O)(c2cccnc2)CC1	none
CC1CCc2nc(SC3CC(=O)C4OCC3O4)nc(C(F)(F)F)c2C1 (stereo not given)	none (no result: MbtI inh)
NC(=O)CCS(=O)(=O)c1ccccc1	none
O=C(NC1CCN(Cc2ccccc2)CC1)c1ccc(Cn2c(=O)c3ccccc3n(Cc3ccc(Cl)cc3)c2=O)cc1	none (no result: MenB inh, MbtI inh, AID504770)
CNc1nc(-c2ccccc2)[n+](-c2ccccc2)s1	MbtI inh 100 (no result: MenB inh)
Cc1cccnc1/N=C/c1c(O)n(-c2ccccc2F)c(=O)c2ccccc12	none (no result: MenB inh)
Oc1c(Cl)cc(Cl)c2cccnc12	none
O=S1(=O)CCC(N/N=C/c2ccccc2O)C1 (stereo not given)	Polio RdRp inh 20
S=c1[nH]nc(Nc2ccccc2)n1-c1ccccc1	MbtI inh 58
O=S(=O)(c1cccc(Cl)c1Cl)N1CCN(c2ncccn2)CC1	none
COc1ccc2nc(N=C(N)N)nc(C)c2c1	Polio RdRp inh 65.0 (no result: MbtI inh)
